We go through 62 molecules from PubChem BioAssay AID1285 (Columbia University Molecular Screening Center, 2008).

SMILES strings stand for the structures. The campaign covered roughly 190,000 compounds. About 1,600 (0.84%) were called active.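 How the source made its calls: active means inhibition above a set limit, derived from the sample mean plus 3 SD (cut at about 45% in these data); inconclusive means one replicate passes the limit while the other fails; inactive means the rest.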 What follows is part of a selection rich in actives, with near analogues and random picks from the rest.

The nature of the test: inhibitors of APP translation via 5'UTR reporter, primary screen, APP 5'UTR luciferase, SH-SY5Y cells (AID 1285). Conditions: SH-SY5Y APP 5'UTR-luciferase reporter, luminescence; at 2 µM; active compounds read high. A general note: Reporter assays use an easily measured gene product as a stand-in for the process of interest.
As a reminder, the inhibition is the change of the read-out against control, counted positive when it falls. For the molecule `O=C(COC(=O)c1cc(-c2cccs2)nn1-c1ccccc1)Nc1cc([N+](=O)[O-])ccc1Cl`, the inhibition was -13.5% (inactive). As for `COc1cccc(/C(C)=N/Nc2ncc(Cl)cc2Cl)c1`, the figure is -24.9% (inactive); as for `O=C(Cn1ncc(N2CCCC2)c(Br)c1=O)c1ccc(Cl)cc1`, -71.1% (inactive); as for `CCOc1cccc(-n2nnnc2-c2ccc(OC)cc2)c1`, 65.8% (active). With `CCC(C)(C)NC(=O)C1c2ccccc2Oc2ccccc21`, the inhibition was -10.4% (inactive).

With `Cc1ccc(-c2cc(=O)c3ccc(F)cc3[nH]2)cc1`, the inhibition was -29.4% (inactive).

On to `CC(C)c1nc2ccc(C(=O)O)cc2[nH]1`, for which the inhibition is -1.3% (inactive). In the case of `CCOC(=O)c1cnc(-n2nc(C)cc2C)nc1Nc1cccc(C(C)=O)c1`, the inhibition was -11.9% (inactive). As for `CCC1(CC)NC(=O)N(CC(=O)OCC(=O)NC(=O)c2ccccc2)C1=O`, the figure is 5.8% (inactive); as for `O=C1CCCc2c1nc(-c1cccc(Cl)c1)n2O`, 94.3% (active). With `COc1ccc(Cc2nnc(N/N=C/c3ccccc3O)[nH]c2=O)cc1OC`, the inhibition was 85.9% (active). For `O=C(Nc1ccccc1Cl)/C(Cl)=C(\Cl)S(=O)c1ccccc1` (configuration not stated), the inhibition was 93.8% (active). Take `CCOC(=O)N1CCN(C(=O)CSc2ccc(Cl)cc2)CC1`: the inhibition is 5% (inactive). As for `CCOc1cc(C(=O)N2CCc3cc(OC)c(OC)cc3C2)ccc1OC(F)F`, the figure is 94.6% (active); as for `Cc1nn(C)c(C)c1S(=O)(=O)N1CCC(CO)(Cc2ccc(Cl)cc2)CC1`, 26.8% (inactive). `Clc1ccc(N/N=C/c2cccs2)nn1`: the inhibition is -17.2% (inactive). As for `O=C(CSc1nc2ccc(Nc3nc(N4CCOCC4)nc(N4CCOCC4)n3)cc2s1)NCc1ccco1`, the figure is -2.6% (inactive); as for `CCCOC(=O)c1[nH]c2c(c1C)C(=O)CC(c1cc(OC)c(OC)c(OC)c1)C2` (configuration not stated), -2.1% (inactive); as for `O=c1c2c(nc3cc(-c4cccc(Cl)c4)[nH]n13)CCCC2`, -158% (inactive).

Consider `O=C(N/N=C/c1c(Cl)[nH]c2ccccc12)c1sc2ccccc2c1Cl`, for which the inhibition was -4.8% (inactive).

`O=C(Nc1ccnc(-c2ccncc2)n1)c1cccs1`: the inhibition is 5.8% (inactive). As for `O=C(OCC(=O)c1cccs1)C1=COCCO1`, the figure is -41.7% (inactive).

As for `CC(C)CC(=O)NC(=S)Nc1ccc(F)cc1F`, the inhibition was -8.3% (inactive). In the case of `O=C(Nc1cccc([N+](=O)[O-])c1)c1ccc2c(c1)OCO2`, the inhibition was -43.1% (inactive). `Cn1c(CCC(=O)Nc2ccccc2F)nnc1SCC(=O)Nc1ccccc1Cl`: the inhibition was -2.1% (inactive).

For the molecule `Cc1ccc(C(=O)OC2CCCN(C)C2)cc1` (configuration not stated), the inhibition was 5.1% (inactive).

In the case of `CCOC(=O)c1cnc(-n2nc(C)cc2C)nc1NNc1cc(C)nc(-c2ccccc2)n1`, the inhibition is 72.1% (active). With `COc1ccc(NC(=S)NCCNC(C)=O)cc1`, the inhibition was -0.5% (inactive). As for `Cc1ccc(CCN2CC(C(=O)O)CC2=O)cc1` (configuration not stated), the figure is -6.2% (inactive); as for `CC(C)N1CCC(=NNc2ccc([N+](=O)[O-])cc2S(=O)(=O)N2CCOCC2)CC1`, 16.2% (inactive); as for `COc1cc(OC)cc(C(=O)OCC(=O)Nc2sccc2C(N)=O)c1`, 11.2% (inactive). As for `COc1cc2nc(CN(C)Cc3ccc(F)cc3)[nH]c(=O)c2cc1OC`, the figure is -10.3% (inactive); as for `CCCOC(=O)c1[nH]c2c(c1C)C(=O)CC(c1cccs1)C2` (configuration not stated), 92% (active); as for `COc1ccc(C2CC(=O)Nc3cc(C)c(C)cc32)c(OC)c1OC` (configuration not stated), -0.3% (inactive).

On to `COc1ccc(NC(=O)CCNS(=O)(=O)c2ccc3c(c2)c(=O)n(C)c(=O)n3C)cc1OC`, for which the inhibition was 17.6% (inactive). As for `Cc1cc(C)c(S(=O)(=O)N2CCOCC2)cc1C`, the figure is 10.3% (inactive); as for `Cc1ccc2[nH]c(C)c(CCNC(=O)NC3CCCCC3)c2c1`, 2.7% (inactive). As for `Cc1c(Cl)c([N+](=O)[O-])nn1Cc1ccc(C(=O)N/N=C\c2cc(Cl)ccc2O)o1`, the figure is 68.5% (active). As to `Cc1cc(NC(=O)COC(=O)COc2ccc(Cl)cc2C)c([N+](=O)[O-])cc1C`, the inhibition is 8.7% (inactive). As for `Cc1cc(C(=O)N/N=C/c2cc([N+](=O)[O-])cc(C)c2O)n[nH]1`, the figure is 87.3% (active); as for `COc1ccc(N2CCN(C(=O)c3ccc4c(Cl)c5c(nc4c3)CCCC5)CC2)cc1`, -5.5% (inactive); as for `O=C(CC(NC(=O)c1ccccc1)c1ccccc1)Nc1ccc(F)c(F)c1` (configuration not stated), 24.2% (inactive). As for `O=[N+]([O-])c1cccc(Nc2c3ccccc3nc3ccccc23)c1`, the figure is 0.1% (inactive).

As to `Cc1ccccc1CCN(CC(=O)NC1CCCCC1)C(=O)c1csnn1`, the inhibition is 11.3% (inactive). For `Cc1cccc(N2CCN(c3ccc(C(N)=O)cc3[N+](=O)[O-])CC2)c1C`, the inhibition is -15.7% (inactive). As for `CCOC(=O)N1CCN(S(=O)(=O)c2ccc(C(=O)Nc3ccc(F)cc3F)cc2)CC1`, the figure is 92.2% (active); as for `C/C(CCc1ccccc1)=N\NC(=O)c1ccc(CN2CCOCC2)cc1`, -5.3% (inactive); as for `Cc1ccc(-c2cc(=O)c3ccc(Cl)cc3[nH]2)cc1`, -13.4% (inactive). With `Cc1c(/C=N/N2C(=O)C3C4C=CC(C4)C3C2=O)c2ccccc2n1C` (configuration not stated), the inhibition was 13.8% (inactive). As for `Nc1nonc1-c1nc2ccccc2n1CCC(=O)O`, the inhibition was -2% (inactive).

With `CC1CC(C)CN(C(=O)CSc2ccsc2[N+](=O)[O-])C1` (configuration not stated), the inhibition is -3.7% (inactive). For `Cc1[nH]c2ccccc2c1C(=O)COC(=O)C(C)C`, the inhibition is -8.5% (inactive). As for `O=Cc1cn(Cc2ccccc2)nc1-c1cccnc1`, the figure is -9.8% (inactive); as for `COc1ccccc1NC(=O)C1=C(C)Nc2nc3ccccc3n2C1c1cccs1` (configuration not stated), 91% (active); as for `Nc1ccc(Oc2ccc(Cl)cc2)cc1`, 11.4% (inactive).

With `CCCCCCCCCCOC(=O)C[N+](C)(C)CC1CCCCC1O` (configuration not stated), the inhibition is -4.7% (inactive). As for `COc1cc(/C=C2\SC(=S)N(Nc3ncc(C(F)(F)F)cc3Cl)C2=O)cc(OC)c1OC`, the figure is 0.7% (inactive). As for `COc1ccccc1CNC(=O)COc1ccc(C)nc1[N+](=O)[O-]`, the figure is -13.3% (inactive). As for `C[N+]1(CC(O)COc2ccccc2)CCN(C(=O)c2ccc([N+](=O)[O-])cc2)CC1` (configuration not stated), the figure is 0.3% (inactive).

`O=C(CSc1ncn[nH]1)Nc1nsc(-c2ccccc2)n1`: the inhibition was -2.5% (inactive). Take `CCOc1cc(CNn2c(C)nnc2SCC(=O)NC(C)(C)C)ccc1OCC(=O)NC(C)(C)C`: the inhibition was 21.4% (inactive). As for `C=CCN1C2CCCC1CC(NC(=S)Nc1cccc(OC)c1)C2` (configuration not stated), the figure is -2.4% (inactive).
